# Data: PubChem BioAssay (Tox21)
# Where “and” joins values, the source holds several entries; their conditions need not be identical. Equal values may be shown once. Results filed as inconclusive are left out. Where a call stands in place of a potency, no number is given. Where a structure was tested more than once in an assay, its records may differ in their call. Calls of active or inactive are those of the source. Calls follow the shape of the dose curve; as a rule, active = well fitted cell-killing curve with a large enough effect in the repeat runs; inconclusive = weak or mixed curves; inactive = flat fitted curve, though single readings scatter.
# Assay: qHTS assay to identify small molecule antagonists of the estrogen receptor beta (ER-beta) signaling pathway - cell viability counter screen (AID 1259382); also: nearly all actives have a fitted effect of over 55% in size
# Details: ER-beta-UAS-bla HEK293T viability, CellTiter-Glo luminescence, 16 h; series mostly up to 92.4 µM
# Description: U.S. Tox21 Program National Center for Advancing Translational Sciences [NCATS] NIH Chemical Genomics Center [NCGC] U.S. Environmental Protection Agency [EPA] National Institutes of Environmental Health Sciences [NIEHS] National Toxicology Program [NTP] U.S. Food and Drug Administration [FDA] Tox21 Assay Overview: Estrogen receptor (ER), a nuclear hormone receptor, plays an important role in development, metabolic homeostasis and reproduction. Two subtypes of ER, ER-alpha and ER-beta, have similar expression patterns with some uniqueness in both types. Endocrine disrupting chemicals (EDCs) and their interactions with steroid hormone receptors like ER causes disruption of normal endocrine function. To identify the compounds that inhibit ER signaling, an ER-beta-UAS-bla GripTite cell line (Life Technologies, Madison, WI, USA) containing a beta-lactamase reporter gene under the control of an UAS response element was used to screen Tox21 10K compound library. The cytotoxicity of the Tox21 compound library against the ER-beta-bla cell line was tested in parallel by measuring the cell viability using CellTiter-Glo assay in the same wells.
# Tox21 Assay Protocol Summary: ER-beta-UAS-bla HEK293T cells were dispensed at 2,000 cells/4 uL of assay medium containing 2% charcoal stripped FBS per well into black wall/clear-bottom 1536-well plates using a Multidrop Combi (ThermoFisher Scientific, Waltham, MA) dispenser. After the assay plates were incubated at a 37C and 5% CO2 for 6 hr, 23 nL of compounds dissolved in DMSO, positive controls or DMSO only was transferred to the assay plate by a Pintool station (Kalypsys, San Diego, CA), followed by addition of 1 uL (1nM as final concentration) of 17-beta-estradiol (E2) in assay medium using a Flying Reagent Dispenser (FRD, Aurora Discovery, San Diego, CA). The plates were incubated at 37C and 5% CO2 for 16 hr. Then 1 uL of LiveBLAzer B/G FRET substrate was added using a Flying Reagent Dispenser, the plates were incubated at room temperature for 2 hours, and fluorescence intensity was measured by an Envision plate reader (PerkinElmer, Shelton, CT). For cell viability readout that measures cytotoxicity, 4 uL/well of CellTiter-Glo reagent was added into the assay plates using a FRD. After 30 min incubation at room temperature, the luminescence intensity in the plates was measured using a ViewLux (PerkinElmer) plate reader.
# Potency is read from the fitted curve at half-maximal effect.
row,Structure (SMILES),Potency
1,Cc1ccc2c(c1)C(=O)OC2=O,inactive
2,CCC(Cc1c(I)cc(I)c(N)c1I)C(=O)O (stereo not given),inactive
3,CC1(C)NC(=O)N(c2ccc([N+](=O)[O-])c(C(F)(F)F)c2)C1=O,inactive
4,COC(=O)C(C)Oc1ccc(Oc2ncc(C(F)(F)F)cc2Cl)cc1 (stereo not given),inactive
5,IC(I)I,inactive
6,CCO[Si](CCCNC(N)=O)(OCC)OCC,inactive
7,C=CCCCCCCCCCC,inactive
8,CC1=CC(C)(C)Nc2ccccc21,inactive
9,O=C1OC2(c3ccccc31)c1cc(I)c(O)c(I)c1Oc1c2cc(I)c(O)c1I,inactive
10,Cc1ccc(C)c(O)c1,inactive
11,O=C(O)c1ccc(O)cc1,inactive
12,CC/C=C\C/C=C\C/C=C\CCCCCCCC(=O)O,inactive
13,CC(C)[N+](C)(CCOC(=O)C1c2ccccc2Oc2ccccc21)C(C)C,inactive
14,CCCCCCC(C)O (stereo not given),inactive
15,[Na+],inactive
16,CC1(C)C(C=C(Cl)Cl)C1C(=O)OCc1cccc(Oc2ccccc2)c1 (stereo not given),inactive
17,CNC[C@H](O)c1ccc(O)c(O)c1,inactive
18,CC[C@]12CCCN3CCc4c(n(c5ccccc45)[C@@](O)(C(=O)OC)C1)[C@@H]32,inactive
19,CCC/C=C/C=O,inactive
20,CCCCCC1C(=O)CCC1CC(=O)OC (stereo not given),inactive

row,Structure (SMILES),Potency
1,CCCCCCCCCCCCCO,inactive
2,COc1ccc(C(=O)c2ccccc2O)c(O)c1,inactive
3,Cc1ccc(C(C)(C)C)c(O)c1,inactive
4,O=C(O)CCCC(=O)O,inactive
5,C/C=C/C(=O)N(CC)c1ccccc1C,inactive
6,C=C[C@H]1CN2CC[C@H]1C[C@@H]2[C@@H](O)c1ccnc2ccc(OC)cc12,inactive
7,CC(C)(C)c1cccc(C(C)(C)C)c1O,inactive
8,C=C[C@H]1CN2CC[C@H]1C[C@H]2[C@H](O)c1ccnc2ccc(OC)cc12,inactive
9,C[N+](C)(C)CCO,inactive
10,O=C(O)COCCN1CCN(C(c2ccccc2)c2ccc(Cl)cc2)CC1 (stereo not given),inactive
11,NCCN,inactive
12,O=Cc1ccccc1C=O,inactive
13,Nc1cc([N+](=O)[O-])ccc1C(=O)O,inactive
14,Cc1ccc(N)c([N+](=O)[O-])c1,inactive
15,O=S1(=O)CCCO1,inactive
16,C=CCNCC=C,inactive
17,OC[C@@H](O)[C@@H](O[C@@H]1O[C@H](CO)[C@H](O)[C@H](O)[C@H]1O)[C@H](O)[C@@H](O)CO,inactive
18,O=C(O)c1cc(=O)[nH]c(=O)[nH]1,inactive
19,CCC(=O)O[C@H]1[C@H](O[C@@H]2[C@@H](C)[C@H](O[C@H]3C[C@@](C)(OC)[C@@H](O)[C@H](C)O3)[C@@H](C)C(=O)O[C@H](CC)[C@@](C)(O)[C@H](O)[C@@H](C)C(=O)[C@H](C)C[C@@]2(C)O)O[C@H](C)C[C@@H]1N(C)C,32.2 µM (active) and inactive
20,C=C[C@@]1(C)CC(=O)[C@]2(O)[C@@]3(C)[C@@H](O)CCC(C)(C)[C@@H]3[C@H](O)[C@H](OC(C)=O)[C@@]2(C)O1,21.7 µM (active) and 15 µM (active)
